Measurements taken from the supplement of paper PMC6555819.

Legend:
Assay in all cases: PBM binding z-score (relative to random genomic background probes); higher = stronger binding; sequences stand for … in GC…GCGATTGACAGCGTAGAATGAAGG
[1] = system: PPARg:RXRa DBDmut IVT, anti-RXR (DBD mutation: RXRa K156A/R161A, NR concentration 270 nM, RXRa partner concentration 90 nM)
Method in brief: (§1)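 Scanned fluorescence from custom Agilent 4×180K protein-binding microarrays was regression-normalized. Binding z-scores use random background probes as reference. Ligand-free nuclear receptor dimers were incubated on the arrays for 1 h and detected with antibodies against each partner (one per run).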

[2] = system: PPARg:RXRa IVT, anti-PPARg (NR concentration 270 nM, RXRa partner concentration 90 nM)
Method in brief: as §1

[3] = system: PPARg DBDmut:RXRa IVT, anti-PPARg (DBD mutation: PPARg1 K132A/R137A, NR concentration 270 nM, RXRa partner concentration 90 nM)
Method in brief: as §1

[4] = system: PPARg DBDmut IVT, anti-PPARg (DBD mutation: PPARg1 K132A/R137A, NR concentration 270 nM)
Method in brief: as §1

[5] = system: PPARg homodimer (NR concentration 180 nM)
Method in brief: as §1

[6] = system: PXR:RXRa (NR concentration 270 nM, RXRa partner concentration 90 nM)
Method in brief: as §1

[7] = system: PXR homodimer (NR concentration 270 nM)
Method in brief: as §1

[8] = system: RARa:RXR (NR concentration 270 nM, RXRa partner concentration 90 nM)
Method in brief: as §1

[9] = system: RARa homodimer (NR concentration 270 nM)
Method in brief: as §1

[10] = system: RARb:RXRa (NR concentration 270 nM, RXRa partner concentration 90 nM)
Method in brief: as §1

[11] = system: RARb homodimer (NR concentration 270 nM)
Method in brief: as §1

[12] = system: RARg:RXRa (NR concentration 270 nM, RXRa partner concentration 90 nM)
Method in brief: as §1

[13] = system: RARg homodimer (NR concentration 270 nM)
Method in brief: as §1

[14] = system: RXRa DBDmut IVT, anti-RXR (DBD mutation: RXRa K156A/R161A, NR concentration 90 nM)
Method in brief: as §1

[15] = system: RXRa homodimer (NR concentration 180 nM)
Method in brief: as §1

[16] = system: THRa:RXRa (NR concentration 90 nM, RXRa partner concentration 90 nM)
Method in brief: as §1

[17] = system: THRa homodimer (NR concentration 90 nM)
Method in brief: as §1

[18] = system: VDR homodimer (NR concentration 270 nM)
Method in brief: as §1

| Sequence | PBM binding z-score [1] | PBM binding z-score [2] | PBM binding z-score [3] | PBM binding z-score [4] | PBM binding z-score [5] | PBM binding z-score [6] | PBM binding z-score [7] | PBM binding z-score [8] | PBM binding z-score [9] | PBM binding z-score [10] | PBM binding z-score [11] | PBM binding z-score [12] | PBM binding z-score [13] | PBM binding z-score [14] | PBM binding z-score [15] | PBM binding z-score [16] | PBM binding z-score [17] | PBM binding z-score [18] |
| --- | --- | --- | --- | --- | --- | --- | --- | --- | --- | --- | --- | --- | --- | --- | --- | --- | --- | --- |
| GGAACGAGGGCAAGTTGATAGCAGAGTTTGATGG | 3.78 | 2.54 | -0.0364 | -0.551 | 0.361 | 0.937 | 0.84 | 0.145 | -0.166 | 2.63 | 1.67 | 1.68 | 2.25 | 2.42 | 0.781 | 1.3 | 0.0645 | 1.9 |
| CGTCCAAGGTCATAGGAGGTCAGCGAAGACAGAT | 3.34 | 4.77 | 0.336 | -0.611 | 4.47 | 7.04 | 3.83 | 6.41 | 2.5 | 5.66 | 5.65 | 7.17 | 7.58 | 4.05 | 7.72 | 5.52 | 3.42 | 4.37 |
| TCTAGTTGGTCACGGAGGTCACCCACGACGGGTA | 2.32 | 4.17 | 1.19 | 1.25 | 3.92 | 4.61 | 1.6 | 4.66 | 1.42 | 3.89 | 4.51 | 4.85 | 5.06 | 0.865 | 5.13 | 3.66 | 2.82 | 2.79 |
| CCTACTGGGCCAAGGTTATTGATCAGTCAAAGCA | 3.46 | 3.58 | -0.243 | -0.723 | 0.597 | 0.145 | -0.133 | 0.421 | -0.486 | 0.659 | 0.487 | 0.504 | 0.249 | -0.428 | 0.318 | 0.787 | 0.234 | -0.0593 |
| CCTAGCGGGCCAATCTGGGTCACTCAAGGCTTGA | 3.83 | 4.82 | -0.426 | -0.554 | 0.532 | 0.83 | -0.579 | 1.49 | -0.347 | 1.45 | 2.14 | 0.91 | 0.984 | -0.4 | 0.724 | 3.59 | 0.327 | -0.159 |
| TCATATAGGTAAATGCTAGGTAAAAGTCCGATCT | 4.04 | 2.3 | 0.817 | 0.766 | 0.885 | 0.727 | 0.893 | 0.814 | 1.8 | 0.393 | 0.193 | 0.567 | 0.36 | 1.76 | 0.806 | 0.9 | 0.258 | 0.409 |
| TCTTGTAGATCAAGCAGGTTAAGAACGCCTGAGT | 1.42 | 0.613 | -0.194 | -0.44 | -0.0997 | 0.399 | 0.197 | 0.48 | -0.305 | 0.23 | 0.231 | 0.0271 | -0.224 | 0.465 | 0.465 | 0.437 | -0.161 | 0.189 |
| TCGAGTAGGCTAGGGGCATTCAGAATGGCGTCGA | 0.831 | -0.362 | -1.38 | -1.61 | -0.968 | -0.194 | -0.983 | -0.131 | -1 | 0.171 | -0.0899 | -0.329 | -0.498 | -0.0684 | 0.0581 | 0.177 | -0.929 | -0.279 |
| CGAACTAGGACATTGACAGGACAGTGAATAGTAA | 4.34 | 3.36 | 1.39 | 0.241 | 0.296 | -0.136 | 0.135 | -0.244 | -0.0168 | 0.136 | 0.469 | 0.496 | 0.642 | 0.451 | -0.322 | 0.858 | 0.623 | 0.546 |
| ACTCAAAGTTCAGGACGAGGTAACGTAAAGCACG | 0.133 | 0.996 | 0.541 | 0.409 | 2.29 | 3.09 | 1.46 | 2.81 | 0.77 | 4.52 | 3.56 | 4.83 | 5.29 | 3.38 | 3.39 | 4.03 | 1.98 | 2.46 |
| ATCTCTAGGTAAAAATAGTTCAGTGAATGCAAAT | 1.13 | 1.46 | 0.671 | 1.22 | 0.455 | 0.922 | 1.12 | 0.59 | 1.51 | 0.993 | 1.13 | 1.01 | 0.9 | 0.16 | 0.292 | 0.72 | 0.138 | 0.549 |
| ACTATTAGCTGAGACGAGGGCAACCGATAGGTTG | -0.032 | 0.377 | -0.216 | -0.0358 | -0.21 | 0.33 | 0.536 | 0.226 | 0.488 | 0.935 | 1.27 | 0.452 | 0.667 | 0.345 | 0.587 | 0.992 | 0.251 | 0.999 |
| TCTAGTTGGTCACGGAGGTCACAGACGACGGGTA | 2.62 | 4.51 | 0.854 | 1.64 | 3.09 | 4.61 | 0.763 | 4.83 | 1.36 | 3.96 | 4.64 | 4.79 | 4.98 | 1.02 | 5.24 | 3.72 | 2.35 | 2.78 |
| TCTGCTAGGTTAGTTGGTCAGCTAACGAGCTGCC | 1.37 | 1.5 | -0.266 | -0.918 | -1.12 | -0.398 | -1.1 | -0.512 | -1.39 | 0.525 | -0.0655 | 0.00476 | -0.189 | -0.0929 | -0.323 | -0.551 | -1.24 | -1.15 |
| CGTCAAAGTTCAACTAAGGTAAGGTAAAGCACGC | 0.313 | 2.23 | 0.694 | 0.769 | 2.56 | 5.25 | 3.24 | 4.42 | 1.63 | 5.2 | 3.92 | 5.8 | 6.23 | 4.39 | 4.88 | 5.19 | 1.95 | 3.59 |
